Publication PMC8384837, “Expanding the binding specificity for RNA recognition by a PUF domain”

Key:
Assay in all cases: yeast three-hybrid, YBZ-1, SC-Leu-His + 0.5 mM 3-AT, 4 days
Details in all cases: tags: N-Gal4 AD-HA kept; label: inside an RPR1-promoter hybrid RNA with tandem MS2 sites; ssRNA
PUM1 PUF domain R1-SLR = PUM1 PUF domain R1-SLR (Homo sapiens, UniProt Q14671 828-1176, R864L;Q867R)
Method in brief: (§1)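 Sequencing with Illumina followed PCR amplification of the repeat regions from transformants grown four days on SC-Leu (input) or SC-Leu-His + 0.5 mM 3-AT (selection). The transformants were strain YBZ-1 with a LexA–MS2 coat fusion and a HIS3 reporter, carrying Pumilio-1 PUF domain libraries and matching RNA elements. The interaction score is the log change in variant frequency from input to selection, computed in log2 with a pseudocount of 1 for absent variants.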

PUM1 PUF domain R5-EFR = PUM1 PUF domain R5-EFR (Homo sapiens, UniProt Q14671 828-1176, C1007E;R1008F;Q1011R)
Method in brief: as §1

PUM1 PUF domain R7-KRG = PUM1 PUF domain R7-KRG (Homo sapiens, UniProt Q14671 828-1176, S1079K;N1080R;E1083G)
Method in brief: as §1

PUM1 PUF domain R7-TVG = PUM1 PUF domain R7-TVG (Homo sapiens, UniProt Q14671 828-1176, S1079T;N1080V;E1083G)
Method in brief: as §1

PUM1 PUF domain R3-TRF = PUM1 PUF domain R3-TRF (Homo sapiens, UniProt Q14671 828-1176, C935T;Q939F)
Method in brief: as §1

PUM1 PUF domain R3-GPT = PUM1 PUF domain R3-GPT (Homo sapiens, UniProt Q14671 828-1176, C935G;R936P;Q939T)
Method in brief: as §1

PUM1 PUF domain R3-LWT = PUM1 PUF domain R3-LWT (Homo sapiens, UniProt Q14671 828-1176, C935L;R936W;Q939T)
Method in brief: as §1

PUM1 PUF domain R3-EWE = PUM1 PUF domain R3-EWE (Homo sapiens, UniProt Q14671 828-1176, C935E;R936W;Q939E)
Method in brief: as §1

PUM1 PUF domain R3-IYL = PUM1 PUF domain R3-IYL (Homo sapiens, UniProt Q14671 828-1176, C935I;R936Y;Q939L)
Method in brief: as §1

PUM1 PUF domain R4-SML = PUM1 PUF domain R4-SML (Homo sapiens, UniProt Q14671 828-1176, N971S;H972M;Q975L)
Method in brief: as §1

With “GGCUAGAACUAGUGGAUCCCCCGGCGCCCGGCGGCUCGAGCCCGGGUAAGUGUAAAUUGUCUGCAUGCCGCCGGGCGCCAUGCCUGCAGGUCGACUCUAGAAAACAUG” the binding signal (PUM1 PUF domain R1-SLR) was 0.57 log2 enrichment (interaction score).
For “GGCUAGAACUAGUGGAUCCCCCGGCGCCCGGCGGCUCGAGCCCGGGUAAGUGUCAAUAGUCUGCAUGCCGCCGGGCGCCAUGCCUGCAGGUCGACUCUAGAAAACAUG”, the binding signal (PUM1 PUF domain R5-EFR) was 1.31 log2 enrichment (interaction score).
“GGCUAGAACUAGUGGAUCCCCCGGCGCCCGGCGGCUCGAGCCCGGGUAAGUGUAAAUCGUCUGCAUGCCGCCGGGCGCCAUGCCUGCAGGUCGACUCUAGAAAACAUG” was tested, and the binding signal (PUM1 PUF domain R1-SLR) was 3.37 log2 enrichment (interaction score).
“GGCUAGAACUAGUGGAUCCCCCGGCGCCCGGCGGCUCGAGCCCGGGUAAGUCUAAAUAGUCUGCAUGCCGCCGGGCGCCAUGCCUGCAGGUCGACUCUAGAAAACAUG” was tested, and the binding signal (PUM1 PUF domain R7-KRG) was 2.64 log2 enrichment (interaction score).
“GGCUAGAACUAGUGGAUCCCCCGGCGCCCGGCGGCUCGAGCCCGGGUAAGUUUAAAUAGUCUGCAUGCCGCCGGGCGCCAUGCCUGCAGGUCGACUCUAGAAAACAUG” was tested, and the binding signal (PUM1 PUF domain R7-KRG) was 2.98 log2 enrichment (interaction score) and the binding signal (PUM1 PUF domain R7-TVG) was 4.37 log2 enrichment (interaction score).
“GGCUAGAACUAGUGGAUCCCCCGGCGCCCGGCGGCUCGAGCCCGGGUAAGUGUAAUUAGUCUGCAUGCCGCCGGGCGCCAUGCCUGCAGGUCGACUCUAGAAAACAUG” was tested, and the binding signal (PUM1 PUF domain R3-TRF) was 0.63 log2 enrichment (interaction score), the binding signal (PUM1 PUF domain R3-GPT) was 2.69 log2 enrichment (interaction score) and the binding signal (PUM1 PUF domain R3-LWT) was 4.05 log2 enrichment (interaction score). The binding signal (PUM1 PUF domain R3-EWE) was 4.69 log2 enrichment (interaction score).
For “GGCUAGAACUAGUGGAUCCCCCGGCGCCCGGCGGCUCGAGCCCGGGUAAGUGUAAAUAGUCUGCAUGCCGCCGGGCGCCAUGCCUGCAGGUCGACUCUAGAAAACAUG”, the binding signal (PUM1 PUF domain R3-TRF) was 4.8 log2 enrichment (interaction score), the binding signal (PUM1 PUF domain R3-GPT) was 2.91 log2 enrichment (interaction score) and the binding signal (PUM1 PUF domain R3-IYL) was 4.44 log2 enrichment (interaction score). For the same sequence, the binding signal (PUM1 PUF domain R4-SML) was 3.12 log2 enrichment (interaction score), the binding signal (PUM1 PUF domain R5-EFR) was 3.42 log2 enrichment (interaction score) and the binding signal (PUM1 PUF domain R3-LWT) was 3.77 log2 enrichment (interaction score).
For “GGCUAGAACUAGUGGAUCCCCCGGCGCCCGGCGGCUCGAGCCCGGGUAAGUGUAAGUAGUCUGCAUGCCGCCGGGCGCCAUGCCUGCAGGUCGACUCUAGAAAACAUG”, the binding signal (PUM1 PUF domain R3-EWE) was 4.74 log2 enrichment (interaction score).
